# Measurements published in PubChem BioAssay (EPA / NIEHS).
# Values joined by “and” are separate entries in the source; they are usually repeats but may differ in a detail not shown here. Equal entries are not always repeated. Inconclusive results are not listed. Some structures have more than one record in an assay (separate samples or runs), and their calls can disagree. Active and inactive are the calls of the source. Rule for the calls: active = hit-call score of the fitted dose curve at least 0.9, where 1 is the maximum; inconclusive = response in the unintended direction; inactive = score below 0.9.
# Test system: not listed separately
# Assay: ACEA_ER_AUC_viability: ACEA Biosciences xCELLigence Real-Time Cell Analysis on Estrogen Receptor Agonism for Viability (AID 2283782);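 note: continuous compound exposure with impedance area under curve over 80 h; hit means loss of impedance signal meaning reduced cell growth or viability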
# Procedure, shortened: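 T-47D human breast cells in phenol red-free RPMI1640 with 10% charcoal-stripped FBS were dosed with an 8-point 1:4 dilution series from 100 uM top final concentration, in duplicate. Impedance-based growth was followed for 80 h; AUC analysed versus DMSO.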
SMILES,AC50,outcome
O=C(O)C(F)(F)C(F)(F)C(F)(F)C(F)(F)C(F)(F)C(F)(F)C(F)(F)C(F)(F)F,122 µM (active),inactive
O=C(O)C(F)(F)C(F)(F)C(F)(F)C(F)(F)C(F)(F)F,–,inactive
Nc1ccc(-c2ccc(N)cc2)cc1,–,inactive
Cc1ccccc1CO[C@@H]1C[C@@]2(C(C)C)CC[C@]1(C)O2,74.9 µM (active),–
OCC(O)CO,–,inactive
Cc1cccc(C)c1N,–,inactive
CC(c1ccc(O)cc1)(c1ccc(O)cc1)c1ccc(O)cc1,88.3 µM (active),–
CCSC(=O)N(CC)C1CCCCC1,–,inactive
N#Cc1ccc(N(CC(N)=O)CC(F)(F)F)cc1C(F)(F)F,–,inactive
CCOC(=O)C(O)(c1ccc(Cl)cc1)c1ccc(Cl)cc1,81.3 µM (active),–
Sc1ccccc1,–,inactive
CCOP(=S)(OCC)SCSC(C)(C)C,92.7 µM (active),–
O=C(O)C(F)(F)C(F)(F)C(F)(F)C(F)(F)C(F)(F)C(F)(F)C(F)(F)C(F)(F)C(F)(F)F,78.6 µM (active) and 125 µM (active),–
Cc1cc2c3c(c1)C(c1ccccc1)=N[C@@H](NC(=O)c1ccncc1)C(=O)N3CC2,–,inactive
Oc1c(Cl)c(Cl)c(Cl)c(Cl)c1Cl,77.9 µM (active),inactive
CCC(=O)O[C@H]1CC[C@H]2[C@@H]3CCC4=CC(=O)CC[C@]4(C)[C@H]3CC[C@]12C,92.4 µM (active) and 88.5 µM (active),–
CN(C)c1nc(=O)n(C2CCCCC2)c(=O)n1C,–,inactive
O=S(=O)(O)C(F)(F)C(F)(F)C(F)(F)C(F)(F)C(F)(F)C(F)(F)F,–,inactive
COc1ccc(O)c(C(C)(C)C)c1,64.6 µM (active),–
Cc1ccc(O)c(C)c1,–,inactive
Cc1ccccc1[N+](=O)[O-],–,inactive
ClC1=C(Cl)[C@]2(Cl)[C@@H]3[C@@H](Cl)[C@H]4O[C@H]4[C@@H]3C1(Cl)C2(Cl)Cl,73 µM (active),–
O=C(NC(=O)c1cc(F)c(F)cc1Cl)Nc1cc(F)ccc1N1CCC(C(=O)O)CC1,–,inactive
Clc1ccc(Cl)cc1,–,inactive
CCCCCCCCCc1ccc(O)cc1,21.8 µM (active) and 25.4 µM (active) and 28.8 µM (active),–
O=S(=O)(O)C(F)(F)C(F)(F)C(F)(F)C(F)(F)F,–,inactive
CCC(C)(c1ccc(O)cc1)c1ccc(O)cc1,87.5 µM (active) [middle of 4 runs],–

# Target: AR (gene 367) (UniProt P10275)
# Assay: ACEA_AR_agonist_80hr: ACEA Biosciences xCELLigence Real-Time Cell Analysis on Androgen Receptor Agonism for Proliferation (AID 2283783);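 note: hits increase impedance growth signal above DMSO baseline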
# Procedure, shortened: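 22Rv1 human prostate cancer cells were seeded after preconditioning in assay medium and monitored overnight, then dosed in an eight-point 1:4 dilution series from 100 uM (≤0.5% DMSO). Impedance-based growth was read at 80 h, gain-of-signal versus DMSO.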
# Sequence of AR (gene 367) (P10275 whole entry, looked up): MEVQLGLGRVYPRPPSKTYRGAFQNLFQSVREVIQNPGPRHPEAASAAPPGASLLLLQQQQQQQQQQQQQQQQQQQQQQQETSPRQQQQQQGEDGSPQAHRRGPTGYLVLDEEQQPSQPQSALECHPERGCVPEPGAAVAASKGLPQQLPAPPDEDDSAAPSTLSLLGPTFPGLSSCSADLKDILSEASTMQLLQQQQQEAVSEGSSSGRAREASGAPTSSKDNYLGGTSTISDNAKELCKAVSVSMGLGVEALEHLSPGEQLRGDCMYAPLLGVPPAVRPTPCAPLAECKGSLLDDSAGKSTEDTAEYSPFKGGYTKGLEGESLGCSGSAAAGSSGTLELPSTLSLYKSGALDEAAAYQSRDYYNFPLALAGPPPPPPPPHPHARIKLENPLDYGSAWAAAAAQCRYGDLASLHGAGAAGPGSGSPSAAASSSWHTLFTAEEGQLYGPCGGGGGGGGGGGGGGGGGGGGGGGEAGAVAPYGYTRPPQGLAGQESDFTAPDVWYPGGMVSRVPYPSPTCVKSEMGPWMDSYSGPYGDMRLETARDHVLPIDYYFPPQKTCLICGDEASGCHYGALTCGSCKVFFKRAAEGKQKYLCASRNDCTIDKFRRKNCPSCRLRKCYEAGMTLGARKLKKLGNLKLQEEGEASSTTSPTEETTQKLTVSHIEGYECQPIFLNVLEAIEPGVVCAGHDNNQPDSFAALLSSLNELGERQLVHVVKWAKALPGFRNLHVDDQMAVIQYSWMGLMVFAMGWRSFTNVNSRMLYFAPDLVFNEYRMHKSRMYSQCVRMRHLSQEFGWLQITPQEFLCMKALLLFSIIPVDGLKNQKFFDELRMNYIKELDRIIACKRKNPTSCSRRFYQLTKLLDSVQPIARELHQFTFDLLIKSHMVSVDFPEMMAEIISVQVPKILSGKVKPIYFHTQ
SMILES,outcome,AC50
Cc1ccccc1CO[C@@H]1C[C@@]2(C(C)C)CC[C@]1(C)O2,inactive,–
CCOC(=O)C(O)(c1ccc(Cl)cc1)c1ccc(Cl)cc1,inactive,–
CCC(=O)O[C@H]1CC[C@H]2[C@@H]3CCC4=CC(=O)CC[C@]4(C)[C@H]3CC[C@]12C,–,0.207 nM (active) and 0.285 nM (active) and 0.61 nM (active)
